# Screening data deposited in PubChem BioAssay by National Center for Advancing Translational Sciences (NCATS).
# ERK EGF inh = blocks ERK signaling stimulated by EGF. HEK293-V1b, EGF-stimulated phospho-ERK AlphaScreen. Potency, µM (top dose mostly 11.5 µM), for the others: at the highest dose activity change, negative = inhibition, usual class: inhibitors. 130,000 compounds, 0.41% hits;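 note: potency is the fitted concentration of half-maximal effect; plate controls were stimulated vehicle wells for no effect and unstimulated vehicle basal for full effect; nearly all actives have a fitted effect of over 55% in size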
#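 HEK293 cells stably expressing V1b receptor, serum-reduced (1% FBS) overnight, pretreated 30 min with compound, then stimulated 5 min with 25 nM EGF; phospho-ERK detected by AlphaScreen SureFire. AC50 from Hill fits, normalized to DMSO and EGF.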
# ERK pERK EGF = confirmation of ERK pathway inhibitors under EGF stimulation. shares compounds with ERK EGF inh. Potency, µM (titrated, usually from 57.5 µM), without a hit: at the top dose activity change, negative = inhibition, actives largely listed as inhibitors. HEK293 EGF-stimulated ERK phosphorylation, AlphaScreen. AID 1725. 60 compounds, 60% hits
# cRaf kinase inh = c-Raf inhibition, ERK pathway follow-up; shares compounds with ERK EGF inh; c-Raf kinase inhibition, homogeneous biochemical assay; activity change, negative = inhibition, % at 76.9 µM; 70 tested, under 10 active; AID 1728
# MEK inh = blocks human MEK1 kinase activity in ERK pathway follow-up. shares compounds with ERK EGF inh. homogeneous MEK kinase activity assay, ERK pathway. Potency, µM (series often up to 76.9 µM), inactives show at the highest dose activity change, negative = inhibition, most hits filed as inhibitors. 70 tested, under 10 active
# Starred values were filed as active, the others as inactive; ? = inconclusive; . = no result shown; [ ] = remark or other dose. The full list was thinned out, with hits kept by preference. Calls come from the whole dose curve; as a rule, active = well fitted curve in the direction sought with a large enough effect; inconclusive = small, poorly fitted or top-dose-only effect, or another doubt; inactive = no such curve, though single readings can be large; an effect the other way counts as inactive or inconclusive.
SMILES,ERK EGF inh,others
COc1ccc(N=C2C(=Nc3ccc(OC)cc3)N(c3ccc(N(C)C)cc3)C(=S)N2c2ccc(OC)cc2)cc1,.,ERK pERK EGF=-8.6%;cRaf kinase inh=-10.1;MEK inh=-9.3%
CCCCC[C@H](O)/C=C/C=C\C/C=C\CCCCC(=O)O,-3.5%,
C=C(C)C(=O)/C=C/c1ccc(C(F)(F)F)cc1,-6.6%,
COc1ccc(C2=C(Nc3ccccc3)c3ccccc3C2=O)cc1,-1.7%,
O=C(c1ccncc1)N1CCC2(CC1)CN(c1ccc(-c3ccccc3)cc1)C2,3.6%,
N#CC(C#N)=C1C=CC=CN1/C(=C\c1ccco1)C(=O)c1ccc(Br)cc1,7.94µM*,ERK pERK EGF=15.8µM*;cRaf kinase inh=?;MEK inh=-23.2%
COc1ccccc1-c1cc(=O)c2cc(O)ccc2o1,-9.6%,
COc1cc2c(cc1OC)C1C(=O)c3ccc4c(c3OC1CO2)C=CC(C)(C)O4 (configuration not stated),-2.6%,
COc1ccc(CC(N)C(=O)NC2C(CO)OC(n3cnc4c(N(C)C)ncnc43)C2O)cc1 (configuration not stated),0.8%,
CCN1C(=O)CS/C1=N\S(=O)(=O)c1ccc(Cl)cc1,12.6%,
COc1ncc2nc(-c3ccc(F)cc3)c(=O)n(CCC#N)c2n1,-0.1%,
COc1ccc(NC(=O)c2ccccc2[N+](=O)[O-])cc1,-0.7%,
CCN1C(=O)/C(=C2\Sc3ccccc3N2CC)OC1=S,13.4%,
CC(=O)/C=C/c1ccccc1O,-3.0%,
Cc1ccc(C(=O)NCCSCc2ccccc2)cc1[N+](=O)[O-],-3.4%,
COc1ccc(N=C2C(=Nc3ccc(OC)cc3)N(c3ccccc3)C(=S)N2C(=O)c2ccc(Cl)cc2)cc1,2.24µM*,ERK pERK EGF=164.8%;cRaf kinase inh=-10.1;MEK inh=-6.4%
CCN(CC)C(=O)CN1C(=O)c2cccc3cccc(c23)C1=O,-4.8%,
